The values below come from the supplement of paper PMC13380429.

In this experiment the test system is Vero E6 infected with SARS-CoV-2. As to the kind of experiment: inhibition of SARS-CoV-2 cytopathic effect; higher = more antiviral protection, active = above 15. The note with it: 48 h.

A number with no mark means an inactive call.

Consider `C1CCN2C[C@@H]3C[C@@H](CN4CCCC[C@@H]34)[C@H]2C1` [sparteine-sulfate], for which the “inhibition of SARS-CoV-2 cytopathic effect” value (from here on “inhibition”) (1 nM) is 0.15%; the “inhibition” value (8.33 nM) was 4.17%; the “inhibition” value (100 nM) is 3.05%; the “inhibition” value (833.33 nM) was 1.05%; the “inhibition” value (10000 nM) is -2.55%.
Take `CC(=O)Nc1ccc(S(=O)(=O)c2ccc(NC(C)=O)cc2)cc1` [acedapsone]: the “inhibition” value was -1.54% (1 nM); -3.01% (8.33 nM); -3.82% (100 nM); -1.51% (833.33 nM); 5.34% (10000 nM).
For the compound `N[C@@H](Cc1ccc(O)cc1)C(=O)NCC(=O)NCC(=O)O`, the “inhibition” value (1 nM) is 1.38%; the “inhibition” value (8.33 nM) is 0.88%; the “inhibition” value (100 nM) was 1.16%; the “inhibition” value (833.33 nM) is 1.07%; the “inhibition” value (10000 nM) was 0.4%.
In the case of `N#CCC(=O)c1ccccc1`, the “inhibition” value (1 nM) was 4.1%; the “inhibition” value (8.33 nM) is 4.15%; the “inhibition” value (100 nM) was 0.67%; the “inhibition” value (833.33 nM) was 2.33%; the “inhibition” value (10000 nM) is -0.41%.
In the case of `CCCCC/N=c1\ccn(Cc2ccccc2)c2ccccc12`, the “inhibition” value by setting is: (1 nM) -2.64%; (8.33 nM) -0.49%; (100 nM) -2.77%; (833.33 nM) -0.71%; (10000 nM) -9.28%.
`c1ccc2nc(C3=NCCN3)cnc2c1`: the “inhibition” value (1 nM) was 2.54%; the “inhibition” value (8.33 nM) is 1.85%; the “inhibition” value (100 nM) is 1.24%; the “inhibition” value (833.33 nM) is 4.82%; the “inhibition” value (10000 nM) is 2.03%.
Consider `CN(C)/C=N/c1c(I)cc(I)c(CCC(=O)O)c1I` [iopodic-acid], for which the “inhibition” value runs as follows: (1 nM) -3.57%; (8.33 nM) 0.15%; (100 nM) -0.76%; (833.33 nM) 0.26%; (10000 nM) -2.24%.
For `CC(CN(C)C)C(C)(O)Cc1ccc(Cl)cc1` (stereo not given) [clobutinol], the “inhibition” value is -0.23% (1 nM); 2.65% (8.33 nM); 1.61% (100 nM); -3.1% (833.33 nM); -0.69% (10000 nM).
Turning to `COc1ccc(-c2sc(NC(=O)C(C)(C)C)nc2C)cc1S(=O)(=O)Nc1ccc(O)cc1` [PI4KIII-beta-inhibitor-1], the “inhibition” value is -2.8% (1 nM); -1.82% (8.33 nM); 0.52% (100 nM); 0.18% (833.33 nM); 5.19% (10000 nM).
As for `COc1ccc(C(=O)c2c(C)n(CCN3CCOCC3)c3ccccc23)cc1` [pravadoline], the “inhibition” value (1 nM) is 3.43%; the “inhibition” value (8.33 nM) was 2.8%; the “inhibition” value (100 nM) is -0.1%; the “inhibition” value (833.33 nM) is -1.26%; the “inhibition” value (10000 nM) was -0.15%.
As for `N#Cc1cc(F)cc(-c2nc(-c3ccc(F)cn3)no2)c1`, the “inhibition” value runs as follows: (1 nM) 0.6%; (8.33 nM) 2.48%; (100 nM) 1.15%; (833.33 nM) -0.25%; (10000 nM) 2.97%.
As for `Oc1c(I)cc(Cl)c2cccnc12` [clioquinol], the “inhibition” value was -4.79% (1 nM); -6.61% (8.33 nM); -4.78% (100 nM); -5.93% (833.33 nM); -9.21% (10000 nM).
The like results for `Nc1c2ccccc2nc2ccccc12` [9-aminoacridine] were, in that order, -6.32%, 1.57%, -3.73%, 0.13% and -28.3%.
Regarding `CC(C)(C)NC(=O)N[C@H](C(=O)N1C[C@H]2[C@@H]([C@H]1C(=O)NC(CC1CCC1)C(=O)C(N)=O)C2(C)C)C(C)(C)C` (stereo not given in full) [boceprevir], the “inhibition” value by setting is: (1 nM) 0.88%; (8.33 nM) -0.31%; (100 nM) -1.61%; (833.33 nM) -1.89%; (10000 nM) 1.17%.
Turning to `CCCCCOc1ccc(-c2cc(-c3ccc(C(=O)N[C@H]4C[C@@H](O)[C@@H](O)NC(=O)[C@@H]5[C@@H](O)[C@@H](C)CN5C(=O)[C@H]([C@H](O)CC(N)=O)NC(=O)[C@H]([C@H](O)[C@@H](O)c5ccc(O)c(OS(=O)(=O)O)c5)NC(=O)[C@@H]5C[C@@H](O)CN5C(=O)[C@H]([C@@H](C)O)NC4=O)cc3)no2)cc1` [micafungin], the “inhibition” value reads like this: (1 nM) -6.42%; (8.33 nM) -5.65%; (100 nM) -5.9%; (833.33 nM) -3.13%; (10000 nM) 4.81%.
In the same order, the values of `C[N+]1(C)CCC(OC(=O)C(c2ccccc2)c2ccccc2)CC1` are -1.59%, 2.05%, 1.2%, 1.67% and 1.67%.
Take `Cn1c(=O)c2[nH]cnc2n(C)c1=O` [aminophylline]: the “inhibition” value reads like this: (1 nM) -0.89%; (8.33 nM) -0.66%; (100 nM) -1.42%; (833.33 nM) -0.87%; (10000 nM) -0.09%.
Regarding `CCNC(=O)[C@H]1O[C@@H](n2cnc3c(N)nc(NCCc4ccc(CCC(=O)O)cc4)nc32)[C@H](O)[C@@H]1O`, the “inhibition” value was -1.55% (1 nM); -1.11% (8.33 nM); -2.43% (100 nM); -1.74% (833.33 nM); 1.23% (10000 nM).
As for `O=C1C2C=Nc3ccccc3C2=NN1c1ccc(Cl)cc1` (stereo not given), the “inhibition” value runs as follows: (1 nM) 0.17%; (8.33 nM) -0.02%; (100 nM) 1.99%; (833.33 nM) 3.3%; (10000 nM) -0.09%.
As for `CCN(CC)Cc1ccc(C(=O)N(CCc2ccccc2OC)[C@@H]2CCNC2)cc1`, the “inhibition” value reads like this: (1 nM) -1.07%; (8.33 nM) -4.2%; (100 nM) -1.66%; (833.33 nM) -1.07%; (10000 nM) -1.55%.
`C[C@@H](N)c1ccc(C(=O)Nc2ccnc3[nH]ccc23)cc1`: the “inhibition” value is 0.69% (1 nM); -1.06% (8.33 nM); 0.35% (100 nM); -5.51% (833.33 nM); -13.4% (10000 nM).
Consider `CNC(=O)ON(C(C)=O)C(=O)NC` [caracemide], for which the “inhibition” value was -4.06% (1 nM); -3.46% (8.33 nM); 0.29% (100 nM); -1.19% (833.33 nM); 8.36% (10000 nM).
Take `CCOC(=O)[C@H](C)C[C@@H](Cc1ccc(-c2ccccc2)cc1)NC(=O)CCC(=O)O` [sacubitril]: the “inhibition” value is, setting by setting: (1 nM) -3.45%; (8.33 nM) -0.1%; (100 nM) -1.3%; (833.33 nM) -3.34%; (10000 nM) 2.18%.
The like results for `COC(=O)Nc1nc2cc(SC(C)C)ccc2[nH]1` [methiazole] were, in that order, 0.45%, 0.55%, 2.08%, 2.73% and -1.24%.
As for `C[C@H](Oc1cc(-c2cnn(C3CCNCC3)c2)cnc1N)c1c(Cl)ccc(F)c1Cl` [crizotinib-(S)], the “inhibition” value was 0.35% (1 nM); -0.2% (8.33 nM); -0.33% (100 nM); -0.47% (833.33 nM); 54.7% (active) (10000 nM).
For `CC1CS(=O)(=O)CCN1/N=C/c1ccc([N+](=O)[O-])o1` (stereo not given) [nifurtimox], the “inhibition” value by setting is: (1 nM) -0.09%; (8.33 nM) 0.8%; (100 nM) -1.28%; (833.33 nM) 2.01%; (10000 nM) 1.23%.
